PubChem BioAssay (NCI)
Compounds without any hit were thinned out: in the full panel of roughly 83,000, 20% have a hit.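 Single-dose data. Exposure time 48 hours. Values below 10 considered active.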 Active and inactive are the calls of the source.

Experiments:
Test in all cases: NCI-60 one-dose screen, 48 h (100 = growth as untreated, 0 = no growth, -100 = all killed)
Conditions in all cases: 10 µM unless noted
SR leukemia = test system: SR leukemia
RPMI-8226 leukemia = test system: RPMI-8226 leukemia
OVCAR-8 ovarian = test system: OVCAR-8 ovarian
OVCAR-5 ovarian = test system: OVCAR-5 ovarian
OVCAR-4 ovarian = test system: OVCAR-4 ovarian
SK-OV-3 ovarian = test system: SK-OV-3 ovarian
IGROV1 ovarian = test system: IGROV1 ovarian
OVCAR-3 ovarian = test system: OVCAR-3 ovarian
HS 578T breast = test system: HS 578T breast
NCI/ADR-RES ovarian = test system: NCI/ADR-RES ovarian

Measured: growth

COC(=O)c1ccc(-c2c(-c3ccccc3)c(F)c3oc(C(=O)OC)c(N)c3c2-c2ccccc2)cc1
inactive: SR leukemia 76.9% | RPMI-8226 leukemia 101% | OVCAR-8 ovarian 105% | OVCAR-5 ovarian 96.6% | OVCAR-4 ovarian 97.6% | SK-OV-3 ovarian 98.7% | IGROV1 ovarian 102% | OVCAR-3 ovarian 103% | HS 578T breast 91.1% | NCI/ADR-RES ovarian 94.3%

CCOc1ccc(-c2cc(-c3cc(C(C)C)c(O)cc3C)nn2-c2ccc(S(N)(=O)=O)cc2)cc1
inactive: RPMI-8226 leukemia 13.8% | OVCAR-8 ovarian 36.4% | OVCAR-5 ovarian 53% | OVCAR-4 ovarian 29.6% | SK-OV-3 ovarian 55.3% | IGROV1 ovarian 80.4% | OVCAR-3 ovarian 36.2% | HS 578T breast 35.9%
active: SR leukemia 5.54% | NCI/ADR-RES ovarian 4.14%

COc1ccc(-c2nc3ccccc3n2CC(=O)N=Nc2c(O)[nH]c3ccc(Br)cc23)cc1
active: SR leukemia 7.92%
inactive: RPMI-8226 leukemia 79.1% | OVCAR-8 ovarian 71.1% | OVCAR-5 ovarian 113% | OVCAR-4 ovarian 91.3% | SK-OV-3 ovarian 96.8% | IGROV1 ovarian 60.3% | OVCAR-3 ovarian 48.7% | HS 578T breast 68.7% | NCI/ADR-RES ovarian 78.9%

Cc1nn(-c2ccccc2)c2ncn(CC(=O)N/N=C/c3ccccc3O)c(=O)c12
inactive: SR leukemia 13.3% | RPMI-8226 leukemia 45.4% | OVCAR-8 ovarian 19.7% | OVCAR-5 ovarian 63.2% | OVCAR-4 ovarian 39.4% | SK-OV-3 ovarian 37.7% | IGROV1 ovarian 40.6% | OVCAR-3 ovarian 18% | HS 578T breast 54.9% | NCI/ADR-RES ovarian 23.3%

N#C/C(=C1/C(=O)Nc2ccccc21)c1nnc(NC(=O)c2ccc(-n3c(=O)[nH]c4ccccc4c3=O)cc2)s1
inactive: SR leukemia 17% | RPMI-8226 leukemia 11.5% | OVCAR-8 ovarian 40.2% | OVCAR-5 ovarian 63.5% | OVCAR-4 ovarian 31.2% | SK-OV-3 ovarian 75.1% | IGROV1 ovarian 38.7% | OVCAR-3 ovarian 25.6% | HS 578T breast 55.6% | NCI/ADR-RES ovarian 22.9%

C[C@H]1[C@@H](CC(=O)N[C@@H](Cc2coc3ccccc23)B(O)O)O[C@@H]2OC3(C)CC[C@H]4[C@H](C)CC[C@@H]1[C@@]24O3
inactive: SR leukemia 29.6% | OVCAR-8 ovarian 47.1% | OVCAR-4 ovarian 33% | SK-OV-3 ovarian 58.8% | NCI/ADR-RES ovarian 19.5%
active: RPMI-8226 leukemia -4.75% | OVCAR-5 ovarian -26.1% | IGROV1 ovarian 9.89% | OVCAR-3 ovarian 3.84% | HS 578T breast -0.841%

COc1ccc2[nH]cc(-c3cc(N)n4nc(-c5c[nH]c6ccccc56)cc4n3)c2c1
active: RPMI-8226 leukemia -11.5% | OVCAR-8 ovarian -43.9% | OVCAR-5 ovarian 7.37% | SK-OV-3 ovarian 3.49%
inactive: SR leukemia 11.1% | OVCAR-4 ovarian 30.9% | IGROV1 ovarian 16% | OVCAR-3 ovarian 14.6% | HS 578T breast 37.2% | NCI/ADR-RES ovarian 27.7%

Cc1cc(=O)oc2cc(OCC(O)CNN3C(=O)c4cccc5c(N6CCN(C)CC6)ccc(c45)C3=O)ccc12 (stereo not given)
inactive: SR leukemia 81.1% | RPMI-8226 leukemia 97.4% | OVCAR-8 ovarian 91.4% | OVCAR-5 ovarian 112% | OVCAR-4 ovarian 99.1% | SK-OV-3 ovarian 116% | IGROV1 ovarian 109% | OVCAR-3 ovarian 103% | HS 578T breast 87.4% | NCI/ADR-RES ovarian 89.4%

Clc1ccc(-c2nc3ccc(-c4nnc(SCc5ccccc5)o4)cc3[nH]2)cc1
inactive: SR leukemia 23.3% | RPMI-8226 leukemia 27.7% | OVCAR-5 ovarian 32.4% | SK-OV-3 ovarian 83.1% | IGROV1 ovarian 27.1% | HS 578T breast 48.7%
active: OVCAR-8 ovarian 8.94% | OVCAR-4 ovarian 3.57% | OVCAR-3 ovarian -1.55% | NCI/ADR-RES ovarian -9.86%

COc1cccc(NC(=O)c2ccc(NC(=O)CCl)s2)c1
active: SR leukemia -0.752% | RPMI-8226 leukemia -22.9% | SK-OV-3 ovarian -1.99% | IGROV1 ovarian -13.4%
inactive: OVCAR-8 ovarian 10.2% | OVCAR-5 ovarian 47.3% | OVCAR-4 ovarian 94.6% | OVCAR-3 ovarian 35.8% | HS 578T breast 65.9% | NCI/ADR-RES ovarian 22.5%

COc1ccc2oc(=O)c(-c3csc(N/N=C(\C)c4cc(OC)c(OC)c(OC)c4)n3)cc2c1
inactive: SR leukemia 70.4% | RPMI-8226 leukemia 72.9% | OVCAR-8 ovarian 86.2% | OVCAR-5 ovarian 109% | OVCAR-4 ovarian 86.5% | SK-OV-3 ovarian 172% | IGROV1 ovarian 91.2% | OVCAR-3 ovarian 110% | HS 578T breast 110% | NCI/ADR-RES ovarian 77.9%

CC(=O)c1ccc2c(N)c(C(=O)Nc3ccc(C(F)(F)F)cc3)sc2n1
inactive: SR leukemia 39.3% | RPMI-8226 leukemia 37.3% | OVCAR-8 ovarian 61.1% | OVCAR-5 ovarian 92.8% | OVCAR-4 ovarian 35.6% | SK-OV-3 ovarian 89.1% | IGROV1 ovarian 93.5% | OVCAR-3 ovarian 94.4% | HS 578T breast 84.2% | NCI/ADR-RES ovarian 34.8%

O=C(/C=C1\C(=O)N(Cc2ccccc2)c2ccccc21)c1cc2ccccc2oc1=O
inactive: SR leukemia 22.5% | RPMI-8226 leukemia 98.8% | OVCAR-8 ovarian 98% | OVCAR-5 ovarian 116% | OVCAR-4 ovarian 84.5% | SK-OV-3 ovarian 109% | IGROV1 ovarian 67.4% | OVCAR-3 ovarian 38.6% | HS 578T breast 89.3% | NCI/ADR-RES ovarian 91.3%
